# Out of some 220,000 compounds screened, about 2,400 (1.1%) were called active. Roughly 7% stayed inconclusive and do not appear here. The sample holds actives, similar compounds and a random draw of the others, so the mix is not that of the screen. Values without a mark were called inactive. The call rests on the fitted dose curve; in most records, active means well fitted inhibition curve with a large enough effect; inconclusive means small, poorly fitted or top-dose-only effect, or effect the other way; inactive means no such curve, though single readings can be large or run the other way.
# Assay: qHTS Multiplex Assay to Identify Dual Action Probes in a Cell Model of Huntington: Aggregate Formation (GFP); further: nearly all actives have a fitted effect of over 60% in size
# Details: PC12 HttQ103-GFP aggregates, Acumen cytometry, 40 h; series mostly up to 9.22 µM; activity change, negative = inhibition: at the top concentration
# Method in brief: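 PC12/HTTQ103-GFP, ecdysone-inducible; teb 100 nM; cpd qHTS titration; GFP aggregates read on laser cytometer, Ex 488/Em 500-530 nm.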
# On the % scale 0 is the no-effect control and ±100 the full control effect; potency means the concentration at half of the fitted maximal effect.
SMILES,"activity change, negative = inhibition",Potency
COC(=O)c1sc2ncccc2c1OCc1ccc(Cl)cc1Cl,-3.42% [at 46.1 µM],–
O=C(c1ccc(=O)oc1)N1CCC(C(O)(c2ccccc2)c2ccccc2)CC1,-8.46%,–
Cc1ccc(NC(=O)C/C(N)=N/O)cc1Cl,-5.66%,–
COc1ccc(OCC(=O)Nc2cc(C)c(Cl)cc2OC)c([N+](=O)[O-])c1,7.75% [at 46.1 µM],–
COc1ccc(NC(=O)C2CCC(CNc3c(N4CCCCC4)c(=O)c3=O)CC2)c(OC)c1 (stereo unspecified),0%,–
CC(=O)c1cccc(NC(=O)Nc2ccc(C)cc2)c1,-23.6% [at 46.1 µM],–
CCOC(=O)C1CCN(c2ncnc3c2oc2ccc(Br)cc23)CC1,11.4% [at 46.1 µM],–
O=C(NCc1ccncc1)C(=O)NCc1ccco1,-9.62% [at 46.1 µM],–
O=C(c1ccccc1-c1ccccc1)N1CCOCC1,1.58% [at 46.1 µM],–
Cc1onc(-c2ccccc2)c1C(=O)N1CCOCC1,-8.31% [at 46.1 µM],–
O=C(Nc1ccc(N2CCN(C(=O)c3ccccc3)CC2)c(Cl)c1)c1ncn[nH]1,-29.1%,–
Cc1c(C)c(C)c2[nH]c(=S)[nH]c2c1C,-19.2%,–
Cc1nc2ccc(C(=O)O)cc2[nH]1,2.47% [at 46.1 µM],–
Cc1cccc(CSc2nnc(Cn3c(=O)sc4ccccc43)n2C)c1,-12.4% [at 46.1 µM],–
O=C(CSc1n[nH]c(-c2cccnc2)n1)Nc1ccnc2ccccc12,-14.5% [at 46.1 µM],–
O=C(Nc1cccc(C(F)(F)F)c1)c1cc(Br)cc(Br)c1O,–,5.01 µM (active)
CCOC(=O)N1CCN(Cc2nc3c(c(=O)n(C)c(=O)n3C)n2Cc2ccccc2)CC1,6.2% [at 46.1 µM],–
N#C/C(=C/c1ccc(-c2ccccc2[N+](=O)[O-])o1)C(=O)NCCN1CCCCC1,-12.2%,–
COc1cc(OC)c(OC)cc1/C=N/Nc1ncnc2c1[nH]c1ccc(C)cc12,-13.5%,–

SMILES,"activity change, negative = inhibition",Potency
Cc1ccccc1NCC(=O)N/N=C\c1ccc([N+](=O)[O-])s1,–,11.2 µM (active)
Cc1cc(=O)[nH]c(S)c1C#N,-6.31%,–
CCOc1cccc(NC(=O)CC#N)c1,–,1.78 µM (active)
CCC(=O)Nc1ccc(C(=O)Nc2cccc(OC)c2)cc1,0.618% [at 46.1 µM],–
O=C(NNS(=O)(=O)c1ccccc1)c1cnn(-c2ccc(Cl)cc2)c1C(F)(F)F,3.68%,–
Cc1ccc(-n2[nH]c(C)c(/C=N/NC(=O)c3cccc([N+](=O)[O-])c3)c2=O)cc1C,–,5.01 µM (active)
Clc1ncn(CCOc2ccccc2)c1Cl,-7.07%,–
CC(=O)COc1ccc2c(-c3ccccc3)cc(=O)oc2c1,2.72% [at 46.1 µM],–
Cc1cc(N2CCN(Cc3ccc4c(c3)OCO4)CC2)n2ncnc2n1,-6.11% [at 46.1 µM],–
O=C(Nc1cnn(Cc2ccc(Cl)cc2)c1)C1CCCC1,–,0.794 µM (active)
COc1ccc(-c2nc3cc([N+](=O)[O-])ccc3o2)cc1OC,-3.14%,–
COc1ccc(S(=O)(=O)Nc2cccnc2)c(Cl)c1Cl,1.71%,–
Cc1cc2ncn(CCCCOc3ccccc3)c2cc1C,–,11.2 µM (active)
O=C(Nc1ccc(Br)cn1)C1CCN(S(=O)(=O)c2cccs2)CC1,-30.3%,–
CC(NC(=S)NNS(=O)(=O)c1ccc(C(C)(C)C)cc1)c1ccccc1 (stereo unspecified),-16.9%,–
CC(NC(=O)C(C)(C)C)C(c1cccs1)N1CCN(Cc2ccccc2)CC1 (stereo unspecified),0.443%,–
O=C(CSc1ncn[nH]1)Nc1ccnc2ccccc12,–,11.2 µM (active)
O=C(CC(=O)Nc1ccc(Cl)c(Cl)c1)N/N=C/c1ccc(O)cc1,-2.59% [at 46.1 µM],–
CCOc1cc(N2CCOCC2)c(OCC)cc1NC(=O)c1ccc(C)s1,4.22%,–

SMILES,"activity change, negative = inhibition",Potency
CCOC(=O)CN(C(=O)COc1nc(-c2ccccc2)cc(C)c1C#N)c1ccc(F)cc1,-11%,–
Cn1c(SCC(=O)N2CCCc3ccccc32)nc2ccccc2c1=O,–,7.94 µM (active)
Cc1cc(C)cc(NS(=O)(=O)c2ccc(F)cc2)c1,23.6%,–
CN(C)c1ccnc2sc3c(=O)n(Cc4ccccc4)cnc3c12,–,7.08 µM (active)
O=C(Nc1cccc(Cl)c1)Nc1ccccc1NS(=O)(=O)c1cccs1,–,11.2 µM (active)
C=CCN(c1ccccc1C(=O)NCC(=O)OCC)S(=O)(=O)c1ccc(C)cc1,-26.8%,–
Cc1nnc(N/N=C/c2ccccn2)[nH]c1=O,-25.2%,–
O=C(CCCN1C(=O)/C(=C\c2ccccc2)SC1=S)Nc1ccccc1O,22.3%,–
O=C1CCCC(O)=C1N=Nc1ccc(S(=O)(=O)N2CCOCC2)cc1,-29.6%,–
Cc1nnc(-c2ccc(Oc3ccc(C)c(C)c3)c([N+](=O)[O-])c2)o1,–,11.2 µM (active)
CCOC(=O)c1cnc(COc2ccccc2Cl)[nH]c1=O,2.2%,–
CCc1ccc(S(=O)(=O)NCC(O)COc2ccc(OC)cc2)cc1 (stereo unspecified),-7.53%,–
O=C(Nc1cccc(Cl)c1)Nc1nnc(-c2ccccc2)o1,7.19% [at 46.1 µM],–
CC(=O)NCC(O)c1ccc([N+](=O)[O-])cc1 (stereo unspecified),-18.6%,–
COC(=O)c1sc(C(F)(F)F)c(-c2ccccc2)c1S(=O)(=O)N(C)C,7.84%,–
CN1C(=O)c2ccc(NC(=O)C3CCCCC3)cc2C1=O,3.28% [at 46.1 µM],–
CCn1c2ccccc2c2cc(NC(=O)CNC)ccc21,-17.5%,–
Cc1ccc(C)c2c1cc(C)c1nnc(SCC(=O)Nc3cccc(C(=O)O)c3)n12,-40.5%,–

# From PubChem BioAssay AID1688 (National Center for Advancing Translational Sciences (NCATS), 2009)
